KB-V1 cytotox – qHTS assay for MDR1-selective chemotherapeutics: Primary screen using the drug-selected MDR subline cells KB-V1. hit rate 3.4% among 400,000. AID 1347076, 2019. KB-V1 MDR cells viability, CellTiter-Glo, 72 h. Potency, µM (highest dose often 46.1 µM), usual class: cytotoxic; note: nearly all actives have a fitted effect of over 60% in size
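In this primary screen, KB-V1 cells overexpressing P-gp are incubated with library compounds (lowest to highest concentration) for 72 h at 37 degrees C before a luminescent ATP viability read.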
SW480 rerep – A quantitative high throughput screen for small molecules that induce DNA re-replication in SW480 colon adenocarcinoma cells; SW480 DNA re-replication, Hoechst DNA content imaging, 48 h; Potency, µM (series often up to 46.1 µM), usual class: activators; hit rate 1.8% among 340,000; AID 624297, 2012; note: nearly all actives have a fitted effect of over 55% in size
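SW480 cells exposed to compounds for 48 hr at 37 C, 5% CO2, then Hoechst-stained 40 min. Nuclear DNA content imaged by fluorescence scanning (405 nm excitation, 500-530 nm emission); re-replication scored as increased high-intensity nuclei.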
HT1080-NT tox – qHTS for induction of synthetic lethality in tumor cells producing 2HG: qHTS for the HT-1080-NT fibrosarcoma cell line; HT-1080-NT fibrosarcoma viability, CellTiter-Glo ATP luminescence, 48 h; Potency, µM (series often up to 46.1 µM), hits mostly cytotoxic; hit rate 1.6% among 360,000;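 note: NT is the 2HG producing partner of a matched IDH1 knockdown line; nearly all actives have a fitted effect of over 55% in size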
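Luminescent CellTiter-Glo readout after 48 hours of compound exposure at 37 degrees C defined viability of HT-1080-NT cells. Activity was normalized to DMSO wells and cell-free media wells; concentration-response curves were fitted and assigned curve classes.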
KB-3-1 tox – qHTS assay for MDR1-selective chemotherapeutics: Primary screen using the parental adenocarcinoma cell KB-3-1; KB-3-1 viability, CellTiter-Glo ATP luminescence, 72 h; Potency, µM (series often up to 46.1 µM), most hits filed as cytotoxic; hit rate 1.4% among 400,000; AID 1347075, 2019; note: nearly all actives have a fitted effect of over 60% in size
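Here the drug-naive KB-3-1 line serves as comparator for MDR sub-line selectivity; cells received compound titrations, 72 h at 37 °C, then CellTiter-Glo readout.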
HT1080 IDH1KD tx – qHTS for induction of synthetic lethality in tumor cells producing 2HG: qHTS for the HT-1080-IDH1KD cell line | hit rate 2% among 360,000 | HT-1080 IDH1 knockdown viability, ATP luminescence, 48 h | Potency, µM (highest dose often 46.1 µM), usual class: cytotoxic
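Cytotoxicity counter-line: IDH1KD HT-1080, 48 h, CellTiter-Glo. Curves classed by r2, magnitude and activity.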
MCF10A rerep – A quantitative high throughput screen for small molecules that induce DNA re-replication in MCF 10a normal breast cells; Potency, µM (highest dose often 46.1 µM), most hits filed as activators; MCF 10A DNA re-replication, Hoechst nuclear intensity, 48 h; hit rate 2.9% among 350,000; AID 624296, 2012; note: nearly all actives have a fitted effect of over 50% in size
Hits are given with their value; 0 = inactive; ? = inconclusive; - = not tested or not shown; [ ] = dose if it differs, or a comment. Most compounds without a hit are left out; they make up all but 7.9% or so of the library. Calls come from the whole dose curve; as a rule, active = well fitted curve in the direction sought with a large enough effect; inconclusive = small, poorly fitted or top-dose-only effect, or another doubt; inactive = no such curve, though single readings can be large; an effect the other way counts as inactive or inconclusive.

SMILES	KB-V1 cytotox	SW480 rerep	HT1080-NT tox	KB-3-1 tox	HT1080 IDH1KD tx	MCF10A rerep
CCOC(=O)[C@]12Cc3cc(C)ccc3[C@H]1N(C1CCCCC1)C(=O)c1cc(OC)ccc12	4.1µM	-	2.9µM	3.3µM	3.3µM	-
BrCCc1ccccc1	0	0	-	0	-	0
CCC(=Nc1ccc(OC)cc1OC)c1c(O)n(C)c(=O)n(C)c1=O	?	0[9.22 µM]	0	?	?	0
CCOC(=O)[C@]12Cc3cc(C)ccc3[C@H]1N(C)C(=O)c1cc(OC)ccc12	0	-	?	7.3µM	16µM	-
COc1ccc(C2/C=C\CN(C(=O)Oc3ccc(C(F)(F)F)cc3)CC(=O)N2Cc2ccc(F)cc2)cc1 (stereo unspecified)	0	0	0	0	0	?
O=C(Nc1ccc2oc(-c3ccccc3F)nc2c1)c1ccc2c(c1)OCCO2	18µM	0	13µM	0	?	?
CCOC(=O)C(O)(c1ccc(N(CC)C(=O)OC)cc1)C(F)(F)F (stereo unspecified)	20.6µM	0	0	0	0	0
C[N+]1(C)[C@@H]2CC[C@H]1CC(OC(=O)C(c1ccccc1)c1ccccc1)C2 (stereo partly specified)	0	0	0	0	0	0
S=C=Nc1ccccn1	0	0	0	0	0	0
O=C1CC(c2ccc(C(F)(F)F)cc2)c2c(c3ccccc3oc2=O)O1 (stereo unspecified)	0	-	-	0	-	-
O=c1cc(C(F)(F)F)c2cc3c4c(c2o1)CCCN4CCC3	0	?	0	0	0	10.3µM
O=C(O)c1cc[c]([Hg][Cl])cc1	0	0	16.4µM	0	18.4µM	0
COC(=O)C(O)(c1ccc(N(C)C(=O)COc2ccccc2)cc1)C(F)(F)F (stereo unspecified)	0	0	0	0	0	0
Cc1nccc2c1[nH]c1ccc(Br)cc12	?	0	0	0	0	0
CC(C)CCn1c(=O)c(C(=O)Nc2ccccc2S(N)(=O)=O)c(O)c2ccccc21	2.9µM	?	0	3.7µM	?	?
COc1ccc(F)cc1CN1CCN(C(=O)CCC(=O)Nc2nnc(CC(C)C)s2)CC1	0	?	0	0	0	18µM
CNC(=S)N1CCn2cccc2C1c1cccnc1 (stereo unspecified)	0	0	0	0	0	0
CCCC(C)(COC(N)=O)COC(=O)NC(C)C (stereo unspecified)	0	0	0	0	0	0
CCN(C[C@H]1N[C@@](CC)(C(=O)OC)[C@H]2C(=O)N(Cc3ccccc3)C(=O)[C@@H]12)C(=O)Nc1ccc(OC)cc1	0	0	0	0	0	?
CCC(=NCc1ccc2c(c1)OCO2)c1c(O)n(C)c(=O)n(C)c1=O	0	0	0	14.6µM	0	0
C=CCn1c(O)c(C(C)=NCc2cccnc2)c(=O)[nH]c1=O	0	0	0	0	0	0
Cc1cccc(-n2c(O)c(/C=C3/C(c4ccccc4)=Nc4ccccc43)c(=O)[nH]c2=O)c1	?	3.66µM	16.4µM	5.17µM	5.8µM	3.66µM
O=C(Cc1ccccc1)N1CCN(Cc2cccc(Cl)c2)CC1	0	0	0	0	?	0
COc1ccc(NC(=O)Cn2c3ccccc3c3nc4n(c(=O)c32)CCS4)cc1	0	0	?	0	?	20.6µM
CCOC(=O)c1sc(/N=C/c2c(O)n(-c3ccccc3)c(=O)[nH]c2=O)c(C#N)c1C	12µM	0	0	?	0	0
SMILES	KB-V1 cytotox	SW480 rerep	HT1080-NT tox	KB-3-1 tox	HT1080 IDH1KD tx	MCF10A rerep
CCCN1CCCc2cc(CN)ccc21	0	?	?	0	?	13µM
COC(=O)C1=C(c2cccc(OC)c2OC)C[C@@H]2CC[C@H]1N2C(=O)NCCO	?	0	0	0	0	0
CC(C)(C)c1cc(C=C(C#N)C#N)cc(C(C)(C)C)c1O	1µM	0	1.2µM	1.3µM	2.1µM	?
CCCCn1c(O)c(C(CC)=NC(C)c2ccccc2)c(=O)[nH]c1=O (stereo unspecified)	0	?	?	0	?	?
CC12CC[C@H]3[C@@H](CCC4(O)C[C@H](O)CCC34/C=N/NC(=O)c3ccccc3Cl)C1(O)CCC2C1=CC(=O)OC1 (stereo partly specified)	0	0	0	0	0	0
N#C/C(=C(/O)c1ccc(S(=O)(=O)N(CCCl)CCCl)cc1)c1nc2ccccc2[nH]1	0	?	0	0	0	10µM
CCC1CCCCN1CCCNS(=O)(=O)c1ccc2c(c1)oc(=O)n2C (stereo unspecified)	0	0	0	0	0	?
O=C(Nc1cccc(Br)c1)Oc1cccc2cccnc12	?	-	16µM	?	?	-
CCC(=NCCN1CCCCC1)c1c(O)n(C)c(=O)n(C)c1=O	0	0	0	0	0	0
COCCCN1Cc2ccccc2C1=N	0	0	0	0	0	0
CCc1cc2c(cc1-c1csc(C/C(N)=N/O)n1)C(C)(C)CCC2(C)C	0	-	?	0	?	-
Cc1cccc(-n2c(/C=C/c3c[nH]c4ccccc34)nc3ccccc3c2=O)c1	?	-	-	0	-	-
CCCCn1c(O)c(C(=O)/C=C/c2c[nH]c3ccccc23)c(=O)[nH]c1=O	0	?	0	0	0	18µM
O=C(O)C1=CC2c3ccccc3C1c1ccccc12	0	?	0	0	0	0
CC1CCC(C(C)C)C(OC(=O)c2ccccc2N)C1 (stereo unspecified)	-	0	-	-	-	18.8µM
Cc1cc(C)cc(N2C(=O)NC(=O)/C(=C\c3cccn3-c3ccccc3)C2=O)c1	18µM	?	0	?	?	?
COc1cc(C)c(C(=O)CC(=O)c2c(C)cc(OC)cc2C)c(C)c1	0	16µM	0	0	?	16µM
Cc1cc(-c2ccccc2)cc(-c2ccccc2)[n+]1CCc1ccccc1	0	0	0	?	0	?
CC1OC(OC2C=C3CCC4C(CCC5(C)C(c6ccc(=O)oc6)CCC45O)C3(C)CC2)C(O)C(OC2OC(CO)C(O)C(O)C2O)C1O (stereo unspecified)	?	?	0.206µM	?	0.184µM	0
